Data taken from the supplement of paper PMC11732987, “Enantioselective OTUD7B fragment discovery through chemoproteomics screening and high-throughput optimisation” (Communications Chemistry, 2025).

Assays:
Assay in all cases: log2 ratio of Biotin-Ahx-Ub-VS probe labelling (fragment/DMSO); higher = less target engagement (more negative = stronger competition), active = hit call of the paper (q ≤ 0.05, log2 ratio ≤ -1)
Settings in all cases: compound concentration: 200 uM; treatment time: 3 h
[1] = target: T1, USP19 (UniProt O94966)
T1 sequence (whole entry): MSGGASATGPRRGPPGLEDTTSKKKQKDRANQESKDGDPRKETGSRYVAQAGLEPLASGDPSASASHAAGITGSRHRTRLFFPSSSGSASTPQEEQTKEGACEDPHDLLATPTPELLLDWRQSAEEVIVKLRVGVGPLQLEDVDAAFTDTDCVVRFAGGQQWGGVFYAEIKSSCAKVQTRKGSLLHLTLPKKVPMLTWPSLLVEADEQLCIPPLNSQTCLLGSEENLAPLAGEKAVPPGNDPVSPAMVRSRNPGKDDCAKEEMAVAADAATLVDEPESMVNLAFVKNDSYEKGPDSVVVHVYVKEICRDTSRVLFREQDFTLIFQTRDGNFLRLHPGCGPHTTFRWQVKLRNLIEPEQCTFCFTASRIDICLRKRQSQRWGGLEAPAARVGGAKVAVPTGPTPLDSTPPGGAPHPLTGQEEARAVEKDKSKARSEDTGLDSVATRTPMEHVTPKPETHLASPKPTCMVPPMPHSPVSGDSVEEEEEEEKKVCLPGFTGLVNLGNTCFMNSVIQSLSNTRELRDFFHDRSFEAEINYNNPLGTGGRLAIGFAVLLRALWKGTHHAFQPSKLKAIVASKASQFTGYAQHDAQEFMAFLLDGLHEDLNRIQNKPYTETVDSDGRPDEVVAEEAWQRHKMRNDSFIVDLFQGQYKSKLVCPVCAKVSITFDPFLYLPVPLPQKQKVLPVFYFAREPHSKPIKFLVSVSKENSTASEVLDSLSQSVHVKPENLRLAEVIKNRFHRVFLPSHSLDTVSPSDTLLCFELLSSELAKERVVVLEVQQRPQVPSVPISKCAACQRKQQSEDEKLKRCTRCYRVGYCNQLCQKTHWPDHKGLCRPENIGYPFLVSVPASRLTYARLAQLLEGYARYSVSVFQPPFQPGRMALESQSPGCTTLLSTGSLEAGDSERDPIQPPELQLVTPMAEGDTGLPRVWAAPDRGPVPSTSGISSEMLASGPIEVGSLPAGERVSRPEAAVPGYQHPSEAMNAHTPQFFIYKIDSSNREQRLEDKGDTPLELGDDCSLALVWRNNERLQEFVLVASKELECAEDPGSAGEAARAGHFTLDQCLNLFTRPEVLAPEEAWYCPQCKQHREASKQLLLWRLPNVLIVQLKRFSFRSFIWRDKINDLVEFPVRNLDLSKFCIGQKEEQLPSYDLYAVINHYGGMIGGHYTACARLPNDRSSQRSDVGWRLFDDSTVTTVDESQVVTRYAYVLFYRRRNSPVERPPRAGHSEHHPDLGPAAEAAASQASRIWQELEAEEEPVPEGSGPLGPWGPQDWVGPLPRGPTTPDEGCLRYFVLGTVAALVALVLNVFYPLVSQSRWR
How it was run: (§1)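 Labelled DUBs were enriched with NeutrAvidin, digested with LysC and trypsin, and run by diaPASEF LC-MS/MS. The labelling used Biotin-Ahx-Ub-VS at 0.5 µM final for 1 h on HEK293T lysate (495 µg per sample) previously treated in triplicate with fragment at 200 µM or vehicle for 3 h. Values are average log2 fragment/vehicle ratios by unpaired t-test on global-median-normalised Spectronaut quantities of proteins with ≥2 unique peptides.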

[2] = target: T2, USP22 (UniProt Q9UPT9)
T2 sequence (whole entry): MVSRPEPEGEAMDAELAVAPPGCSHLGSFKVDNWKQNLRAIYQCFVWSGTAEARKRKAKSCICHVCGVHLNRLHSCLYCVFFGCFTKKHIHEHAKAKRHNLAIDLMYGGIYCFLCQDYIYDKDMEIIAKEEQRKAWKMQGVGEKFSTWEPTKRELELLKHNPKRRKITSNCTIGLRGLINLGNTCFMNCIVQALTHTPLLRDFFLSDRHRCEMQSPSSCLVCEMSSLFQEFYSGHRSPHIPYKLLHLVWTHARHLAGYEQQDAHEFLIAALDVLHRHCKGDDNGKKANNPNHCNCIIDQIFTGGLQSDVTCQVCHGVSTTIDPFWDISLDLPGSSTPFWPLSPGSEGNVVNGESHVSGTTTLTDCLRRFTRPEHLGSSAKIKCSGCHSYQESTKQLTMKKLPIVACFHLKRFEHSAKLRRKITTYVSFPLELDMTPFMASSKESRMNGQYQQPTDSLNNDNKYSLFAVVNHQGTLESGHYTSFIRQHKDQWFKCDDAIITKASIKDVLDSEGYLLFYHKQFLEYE
How it was run: as §1

[3] = target: USP24 (UniProt Q9UPU5)
How it was run: as §1

[4] = target: T3, USP25 (UniProt Q9UHP3)
T3 sequence (whole entry): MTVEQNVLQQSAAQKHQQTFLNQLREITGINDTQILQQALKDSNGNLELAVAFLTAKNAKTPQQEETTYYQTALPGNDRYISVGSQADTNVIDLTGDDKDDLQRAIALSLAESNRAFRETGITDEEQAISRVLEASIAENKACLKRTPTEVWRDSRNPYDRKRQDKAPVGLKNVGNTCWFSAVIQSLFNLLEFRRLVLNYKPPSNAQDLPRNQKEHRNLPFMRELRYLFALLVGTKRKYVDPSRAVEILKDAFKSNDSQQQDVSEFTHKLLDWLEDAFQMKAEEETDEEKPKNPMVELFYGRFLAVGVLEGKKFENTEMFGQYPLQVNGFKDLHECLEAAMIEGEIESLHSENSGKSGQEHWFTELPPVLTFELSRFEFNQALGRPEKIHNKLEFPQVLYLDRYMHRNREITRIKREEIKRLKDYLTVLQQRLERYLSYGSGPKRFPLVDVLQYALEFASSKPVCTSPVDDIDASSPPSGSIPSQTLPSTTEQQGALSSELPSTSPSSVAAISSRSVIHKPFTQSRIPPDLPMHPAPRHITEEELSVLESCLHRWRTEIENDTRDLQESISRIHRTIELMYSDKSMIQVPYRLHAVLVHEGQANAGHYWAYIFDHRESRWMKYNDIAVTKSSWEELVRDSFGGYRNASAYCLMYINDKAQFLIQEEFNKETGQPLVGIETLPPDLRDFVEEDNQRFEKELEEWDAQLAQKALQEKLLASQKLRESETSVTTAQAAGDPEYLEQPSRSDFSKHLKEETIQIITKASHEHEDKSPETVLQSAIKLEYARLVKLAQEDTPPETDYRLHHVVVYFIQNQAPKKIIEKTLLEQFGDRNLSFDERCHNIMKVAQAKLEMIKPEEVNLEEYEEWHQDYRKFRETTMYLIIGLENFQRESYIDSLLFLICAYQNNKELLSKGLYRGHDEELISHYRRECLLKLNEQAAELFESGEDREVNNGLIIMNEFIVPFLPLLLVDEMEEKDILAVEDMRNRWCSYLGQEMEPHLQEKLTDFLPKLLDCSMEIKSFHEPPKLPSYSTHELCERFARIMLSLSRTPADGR
How it was run: as §1

[5] = target: T4, USP28 (UniProt Q96RU2)
T4 sequence (whole entry): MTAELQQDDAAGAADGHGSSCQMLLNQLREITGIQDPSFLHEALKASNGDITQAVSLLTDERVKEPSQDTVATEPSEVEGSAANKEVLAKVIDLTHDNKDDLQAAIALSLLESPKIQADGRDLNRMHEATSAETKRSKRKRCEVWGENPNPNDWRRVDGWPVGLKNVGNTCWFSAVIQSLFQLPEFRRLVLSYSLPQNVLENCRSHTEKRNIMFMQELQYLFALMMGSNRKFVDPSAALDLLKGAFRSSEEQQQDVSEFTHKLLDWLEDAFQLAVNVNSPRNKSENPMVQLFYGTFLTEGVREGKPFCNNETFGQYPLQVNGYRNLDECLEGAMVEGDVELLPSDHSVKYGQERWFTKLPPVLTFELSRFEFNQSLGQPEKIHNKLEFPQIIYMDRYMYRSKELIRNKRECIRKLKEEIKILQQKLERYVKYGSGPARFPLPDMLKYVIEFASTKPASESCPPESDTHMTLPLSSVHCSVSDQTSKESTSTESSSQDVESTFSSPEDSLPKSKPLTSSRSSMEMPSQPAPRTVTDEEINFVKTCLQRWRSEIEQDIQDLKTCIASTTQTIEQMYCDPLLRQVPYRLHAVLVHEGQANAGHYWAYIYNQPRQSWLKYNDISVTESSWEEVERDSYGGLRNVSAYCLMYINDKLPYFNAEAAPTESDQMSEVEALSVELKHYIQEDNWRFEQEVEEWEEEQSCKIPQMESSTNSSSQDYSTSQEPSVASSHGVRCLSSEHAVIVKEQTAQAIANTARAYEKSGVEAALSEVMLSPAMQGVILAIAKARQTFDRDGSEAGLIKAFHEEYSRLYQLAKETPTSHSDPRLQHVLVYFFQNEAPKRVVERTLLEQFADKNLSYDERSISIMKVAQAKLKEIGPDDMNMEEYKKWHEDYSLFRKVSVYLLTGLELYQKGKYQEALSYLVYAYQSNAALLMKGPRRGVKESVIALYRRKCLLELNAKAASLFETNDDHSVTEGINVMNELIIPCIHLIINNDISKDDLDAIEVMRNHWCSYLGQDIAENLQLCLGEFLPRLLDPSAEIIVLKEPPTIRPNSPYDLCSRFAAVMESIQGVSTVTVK
How it was run: as §1

Measured: log2 ratio of Biotin-Ahx-Ub-VS probe labelling

Sequence of USP24 (Q9UPU5 whole entry): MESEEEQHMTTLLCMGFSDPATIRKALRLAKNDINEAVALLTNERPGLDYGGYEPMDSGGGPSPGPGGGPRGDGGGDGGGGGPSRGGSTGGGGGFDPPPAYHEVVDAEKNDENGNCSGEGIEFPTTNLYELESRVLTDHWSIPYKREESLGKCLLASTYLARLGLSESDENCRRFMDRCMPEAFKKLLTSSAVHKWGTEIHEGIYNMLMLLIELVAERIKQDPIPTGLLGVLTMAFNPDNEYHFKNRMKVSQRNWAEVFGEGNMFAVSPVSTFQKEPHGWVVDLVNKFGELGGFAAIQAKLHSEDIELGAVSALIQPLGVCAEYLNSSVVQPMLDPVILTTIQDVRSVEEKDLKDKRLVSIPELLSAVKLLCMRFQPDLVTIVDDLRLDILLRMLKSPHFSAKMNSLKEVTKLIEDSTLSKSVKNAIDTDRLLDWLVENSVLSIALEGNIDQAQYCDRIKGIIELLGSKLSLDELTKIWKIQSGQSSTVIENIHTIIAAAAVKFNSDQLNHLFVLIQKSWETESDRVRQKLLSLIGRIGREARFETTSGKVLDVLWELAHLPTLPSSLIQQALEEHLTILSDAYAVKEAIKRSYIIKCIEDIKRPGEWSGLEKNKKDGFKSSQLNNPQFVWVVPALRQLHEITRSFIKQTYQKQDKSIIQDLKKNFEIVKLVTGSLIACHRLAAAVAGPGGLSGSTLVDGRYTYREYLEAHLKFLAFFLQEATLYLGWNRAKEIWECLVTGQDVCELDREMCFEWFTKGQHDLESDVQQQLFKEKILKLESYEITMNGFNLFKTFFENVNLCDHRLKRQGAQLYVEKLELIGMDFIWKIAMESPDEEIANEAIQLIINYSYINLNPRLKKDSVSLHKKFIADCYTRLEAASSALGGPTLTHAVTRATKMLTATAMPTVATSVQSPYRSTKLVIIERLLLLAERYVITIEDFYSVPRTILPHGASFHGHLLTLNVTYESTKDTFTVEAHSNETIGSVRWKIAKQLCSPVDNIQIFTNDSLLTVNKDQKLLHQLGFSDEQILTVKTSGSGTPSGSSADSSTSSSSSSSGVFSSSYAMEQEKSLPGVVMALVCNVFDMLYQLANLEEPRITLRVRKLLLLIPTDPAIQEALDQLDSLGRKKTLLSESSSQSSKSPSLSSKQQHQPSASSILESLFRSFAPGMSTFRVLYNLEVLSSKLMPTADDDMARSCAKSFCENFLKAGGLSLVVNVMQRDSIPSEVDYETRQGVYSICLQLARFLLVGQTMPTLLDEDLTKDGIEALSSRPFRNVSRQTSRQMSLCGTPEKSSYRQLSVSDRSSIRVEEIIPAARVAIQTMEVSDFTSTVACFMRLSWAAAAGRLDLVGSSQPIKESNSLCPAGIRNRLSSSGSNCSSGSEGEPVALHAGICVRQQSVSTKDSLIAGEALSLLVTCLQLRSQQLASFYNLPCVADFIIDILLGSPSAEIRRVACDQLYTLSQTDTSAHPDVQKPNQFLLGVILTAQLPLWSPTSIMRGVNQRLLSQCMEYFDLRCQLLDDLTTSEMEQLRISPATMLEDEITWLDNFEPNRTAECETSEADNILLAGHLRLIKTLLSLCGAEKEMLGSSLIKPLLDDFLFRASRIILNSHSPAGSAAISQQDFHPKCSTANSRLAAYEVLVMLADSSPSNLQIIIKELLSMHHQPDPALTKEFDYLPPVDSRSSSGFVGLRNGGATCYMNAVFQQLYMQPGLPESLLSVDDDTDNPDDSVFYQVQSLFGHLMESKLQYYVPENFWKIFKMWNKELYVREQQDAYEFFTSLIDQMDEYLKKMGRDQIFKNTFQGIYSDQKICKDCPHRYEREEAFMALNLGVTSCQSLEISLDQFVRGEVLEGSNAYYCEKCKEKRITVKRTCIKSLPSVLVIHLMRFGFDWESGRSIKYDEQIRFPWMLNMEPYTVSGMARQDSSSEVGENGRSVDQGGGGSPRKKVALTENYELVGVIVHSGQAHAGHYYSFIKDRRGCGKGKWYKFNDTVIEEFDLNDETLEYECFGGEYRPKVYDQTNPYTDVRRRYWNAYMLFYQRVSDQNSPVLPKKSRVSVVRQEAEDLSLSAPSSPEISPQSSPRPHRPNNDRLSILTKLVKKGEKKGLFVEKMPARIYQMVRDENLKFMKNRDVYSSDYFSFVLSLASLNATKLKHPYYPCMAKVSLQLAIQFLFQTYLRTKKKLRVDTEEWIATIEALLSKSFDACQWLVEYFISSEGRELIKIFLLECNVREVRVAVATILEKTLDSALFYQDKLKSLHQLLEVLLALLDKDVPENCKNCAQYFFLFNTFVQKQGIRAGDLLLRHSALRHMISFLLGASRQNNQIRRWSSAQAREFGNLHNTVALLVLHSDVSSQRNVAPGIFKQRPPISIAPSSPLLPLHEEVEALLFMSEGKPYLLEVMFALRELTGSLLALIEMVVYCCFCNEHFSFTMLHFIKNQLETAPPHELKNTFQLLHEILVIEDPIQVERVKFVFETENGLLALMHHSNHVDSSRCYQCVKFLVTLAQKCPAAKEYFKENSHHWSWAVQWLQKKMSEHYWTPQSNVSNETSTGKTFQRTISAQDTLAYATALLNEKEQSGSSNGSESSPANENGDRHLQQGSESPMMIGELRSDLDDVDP

C/C(=C\CNC(=O)CCl)c1cnn(C)c1.Cl
inactive: [1] -0.404 | [2] 0.026 | [3] -0.203 | [4] -0.578 | [5] -0.395
